Source: PubChem BioAssay (several laboratories)
The list is not random: actives were taken first. Their share in the collection is about 2.3%.
Gli-Sufu antag: Gli-Sufu pathway antagonism | Sufu-KO-LIGHT fibroblasts, Gli luciferase reporter luminescence | inhibition, % at 5 µM | 340,000 compounds, 0.74% hits;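 active = inhibition above about 55%, limit read from the data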;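 note: 0% = DMSO-treated cells and 100% = wells with medium but no cells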
697 NFkB inh: inhibitors of the PMA/ionomycin-induced NF-kB reporter in 697 B cells; 697 B-cell NF-kB luciferase reporter, 16 h; 330,000 compounds, 0.33% hits; inhibition, % at 4 µM; in the data active = inhibition above about 35%
Jurkat NFkB inh: inhibitors of the PMA/ionomycin-induced NF-kB reporter in Jurkat cells | inhibition, % at 4 µM | PMA/ionomycin-induced NF-kB luciferase reporter, luminescence | 330,000 compounds, 0.53% hits; in the data active = inhibition above about 50%
Shn3 3UTR inh: inhibitors of Schnurri-3 3'UTR reporter in osteoblasts. 360,000 compounds, 0.52% hits. AID 588674. inhibition, % at 12.5 µM. Clone20 osteoblast Shn3 3'UTR firefly luciferase, 24 h;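 active = mean inhibition of at least 75% with every replicate also reaching 75%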;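 note: 0% = median of neutral control wells and 100% = pilot-screen positive control compound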
aSyn UTR inh: MLPCN primary screen, SNCA 5' untranslated region. alpha-synuclein 5'UTR reporter, inhibitor activity. inhibition, % (tested at 7.5 µM). 300,000 compounds, 0.82% hits; in the data active = inhibition above about 60%;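 note: H4 neuroglioblastoma cells stably carrying SNCA 5'UTR luciferase fusion; 0% = DMSO wells and 100% = positive control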
TAG inh: triacylglycerol accumulation inhibition; H9c2 cells, Nile Red lipid (TAG) fluorescence; cells loaded with 200 µM oleic acid; inhibition, % at 12.5 µM; 230,000 compounds, 0.66% hits;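 active = pattern-corrected inhibition of lipid staining of at least 50% with the nuclear-stain viability signal not falling by more than 50%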;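 note: 0% = DMSO wells and 100% = triacsin C control wells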
Gli-Sufu confirm: confirmation of Gli-SUFU pathway antagonists; 2,500 compounds, 40% hits; Sufu-KO-LIGHT cells, Gli luciferase reporter, luminescence; shares compounds with Gli-Sufu antag; inhibition, % at 5 µM;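 active = mean inhibition at 5 µM reaching about 45%, limit read from the data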;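 note: plate controls were DMSO-treated cells for no effect and wells lacking cells for full effect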
SufuKO cytotox: cytotoxic in Gli-SUFU antagonist counter-screen | shares compounds with Gli-Sufu antag | Sufu-KO-LIGHT cells cytotoxicity, ATP luminescence | cytotoxicity, % at 5 µM | 2,500 compounds, 32% hits | AID 651994;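 active = mean cytotoxicity at 5 µM above about 25%, limit read from the data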;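 note: cells exposed to compound overnight for roughly 16 to 18 hours; plate controls were DMSO wells with cells for no effect and medium without cells for full effect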
Wnt3a counter: Wnt3a reporter inhibition counter-screen. shares compounds with Gli-Sufu antag. Wnt-LIGHT cells, Wnt3a-driven luciferase reporter, luminescence. 2,500 compounds, 20% hits. inhibition, % at 6.25 µM;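 active = mean inhibition above about 25%, limit read from the data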
The depositor's hits bear a star; ? = inconclusive; · = no result shown.

SMILES	Gli-Sufu antag	697 NFkB inh	Jurkat NFkB inh	Shn3 3UTR inh	aSyn UTR inh	TAG inh	Gli-Sufu confirm	SufuKO cytotox	Wnt3a counter
COc1ccc(CN(C)C(=O)c2cccc(NC(=O)CC3SC(N4CCCCC4)=NC3=O)c2)c(OC)c1 (stereo not drawn)	65*	·	·	80	·	-14	49*	13	-5
S=c1[nH]nc(-c2cccnc2)n1-c1ccc2c(c1)OCCO2	-4	7	-4	-19	-31	1	·	·	·
O=[N+]([O-])c1ccc(S(=O)(=O)N2CCN(c3ccc(N4CCOCC4)nn3)CC2)cc1	55	18	-25	-17	5	-3	33	19	-21
COc1ccccc1NC(=O)CN(c1ccccc1)S(=O)(=O)c1ccccc1	53	-6	-9	14	9	9	25	3	-10
COc1ccc2c(c1OC)C(=O)OC2C1c2c(cc3c(c2OC)OCO3)CCN1C (stereo not drawn)	51	19	1	0	-17	24	34	17	-6
O=C(C1CCCN1S(=O)(=O)c1cccc2nsnc12)N1CCN(c2ccc(F)cc2)CC1 (stereo not drawn)	58*	-4	-1	5	-9	·	20	-10	-25
Nn1c(SCC(=O)NC2CCS(=O)(=O)C2)nc2scc(-c3ccccc3)c2c1=O (stereo not drawn)	50	5	-4	-35	·	18	23	-5	1
CN1CCCN(C(=O)C2CCC(C(=O)N3CCCN(C)CC3)CC2)CC1 (stereo not drawn)	50	-16	-16	-8	34	-9	8	-11	13
CC(=O)NC(c1ccco1)c1cc(F)c2cccnc2c1O (stereo not drawn)	14	-7	8	-14	·	23	·	·	·
COc1ccc(N(C(=O)c2ccco2)C(C(=O)NC2CCCCC2)c2cccs2)cc1OC (stereo not drawn)	-101	18	-8	-3	5	-15	·	·	·
CCCC(=O)NC1CCc2cc(OC)c(OC)c(OC)c2-c2ccc(OC)c(=O)cc21 (stereo not drawn)	56*	·	·	6	·	39	58*	64*	-2
COc1ccc(NS(=O)(=O)c2cccc(NC(=O)c3ccc(S(=O)(=O)N4CCCCCC4)cc3)c2)cc1	61*	-5	47	?	9	·	63*	17	28*
COc1ccc(C2=NOC(C(=O)NCc3cccs3)C2)cc1 (stereo not drawn)	-27	-38	44	-20	-46	17	·	·	·
CCCSC1=C(C#N)C(c2ccc(OC)cc2)C2=C(CC(C)(C)CC2=O)N1 (stereo not drawn)	4	10	12	-7	14	-5	·	·	·
COc1nc(NCc2ccco2)nc(NC2CCCCC2)n1	-9	-23	-42	-38	-94	1	·	·	·
Cc1ccc(OCC(=O)Nc2ccc([N+](=O)[O-])cc2)cc1	-17	18	8	-3	-10	-25	·	·	·
COc1ccccc1-n1c(SCC(=O)N2CCOCC2)nc2ccccc2c1=O	-10	9	11	5	-1	·	·	·	·
CN(C)/C=C1/NC(=S)NC1=O	63*	2	-59	-12	-23	5	10	3	14
O=C(Nc1ccc(N2CCOCC2)c(S(=O)(=O)Nc2ccccc2Cl)c1)c1ccccc1	-2	-8	7	-10	·	12	·	·	·
Nc1ncnc2c(C3OC(CO)C(O)C3O)c[nH]c12 (stereo not drawn)	87*	·	·	93*	·	131	89*	85*	101*
O=C(N/N=C/c1ccc(F)cc1)c1ccccc1	-71	-82	-55	-48	-152	-3	·	·	·
Cc1ccc(N2CC(C(=O)NCCCn3ccnc3)CC2=O)cc1 (stereo not drawn)	4	20	-9	7	-1	·	·	·	·
CCc1ccc(C(=O)Nc2cc3c(cc2Cl)OCCCO3)cc1	6	-145	-101	-60	-172	·	·	·	·
CNc1ccccc(-c2ccc3ccccc3n2)c1=O	54	-62	-7	-59	-140	·	-76	19	-32
CC[C@@H]1C=C(C(=O)O)[C@H](c2ccc(Cl)c(Cl)c2)N1S(=O)(=O)c1ccc(C)cc1	2	2	10	-6	·	2	·	·	·
SMILES	Gli-Sufu antag	697 NFkB inh	Jurkat NFkB inh	Shn3 3UTR inh	aSyn UTR inh	TAG inh	Gli-Sufu confirm	SufuKO cytotox	Wnt3a counter
Cc1ccc(-c2nn(C)c(=O)c3ccccc23)cc1S(=O)(=O)N1CCOCC1	51	14	13	-1	·	·	22	20	16
COc1ccc(C2=NOC(C(=O)NCc3ccco3)C2)cc1 (stereo not drawn)	-17	-31	41	-14	-77	·	·	·	·
C[C@@H](C(=O)Nc1nccs1)N1C(=O)C2CC=CCC2C1=O (stereo partly drawn)	0	-2	11	8	·	-3	·	·	·
Nc1nc(-c2ccc(Cl)cc2)nn1C(=O)c1cccnc1	0	-5	-5	-42	-60	·	·	·	·
CCn1ncc(Br)c1C(=O)Nc1ccccc1OC	7	10	9	14	38	-5	·	·	·
COc1ccc(-n2nc(C(=O)c3cccs3)cc(-c3nc4ccccc4[nH]3)c2=N)cc1	98*	-147	-7	-137	-32	-33	3	-16	-13
Cc1nnc(SCc2nnc(-c3cccs3)o2)n1Cc1ccccc1	-4	-19	-1	1	12	11	·	·	·
CCCCCn1c(CN(C)Cc2ccccc2)nc2c1c(=O)n(C)c(=O)n2C	19	·	·	58	15	·	·	·	·
C=CCn1c(CNS(=O)(=O)c2ccc(F)cc2)n[nH]c1=S	-3	-8	-27	3	0	-21	·	·	·
O=C(NCCN1CCOCC1)c1ccc(Cl)cc1	-12	2	-13	4	10	-7	·	·	·
CCCn1c(SCC(=O)Nc2nc(-c3ccc(OC)cc3)cs2)nc2c1c(=O)n(C)c(=O)n2C	59*	-24	15	39	-7	·	51*	12	5
Cc1cccc(NC(=O)CCC2CCN(C(=O)c3ccc(C)s3)CC2)c1	14	10	2	14	30	·	·	·	·
COc1ccc(-c2csc(NC(=S)NC(=O)c3ccco3)n2)cc1Br	-9	-11	11	8	4	·	·	·	·
COc1c(Br)cc(Br)cc1/C=N/NC(=O)c1cccnc1	3	-1	17	-1	-6	·	·	·	·
Cc1ccc(C(=O)N2CCN(c3nc4ccccc4n3C)CC2)cc1	70*	-14	-3	-1	28	·	13	23	-83
c1ccc(-c2cn(-c3ccccc3)c3[n+]2CCS3)cc1	65*	-26	18	62	-3	-40	64*	26*	13
FC(F)(F)c1nc(N2CCCC2)ncc1-c1nnnn1-c1ccc(Cl)cc1	54	-41	7	57	4	-7	54*	45*	20
Cc1ccc(NS(=O)(=O)c2cccc(C(=O)N3CCOCC3)c2)cc1	-43	13	3	5	19	·	·	·	·
